HepG2 tox: kills HepG2 cells in TGF-b inhibitor counter-screen; 410,000 compounds, 0.76% hits; HepG2 CAGA-GFP viability, ATP luminescence, 18 h; Potency, µM (series often up to 46.1 µM), for the others: at the top dose activity change, negative = cytotoxicity, usual class: cytotoxic
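CellTiter-Glo luminescence gave cytotoxicity after 18 hours at 37 degrees C. The cells were HepG2 CAGA-GFP in 1% FBS DMEM, stimulated with 500 pg/mL TGF-beta after compound addition. %Activity was normalised to no-cell wells (complete cell-killing) and DMSO (no toxicity), and curves were fitted and classified.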
S2 tox: reduces viability in counter-screen for ATXN expression inhibitors. S2 cells (HEK-293 line with an ATXN2-luciferase reporter) viability, CellTiter-Fluor protease fluorescence, 24 h. AID 651635. 400,000 compounds, 0.49% hits. Potency, µM (titrated, usually from 56.7 µM), most hits filed as cytotoxic; also: nearly all actives have a fitted effect of over 40% in size
TGFb inhibitor: inhibitors of TGF-b signaling; Potency, µM (titrated, usually from 46.1 µM), inactives show top-dose activity, negative = inhibition, usual class: inhibitors; HepG2 CAGA-GFP TGF-b/SMAD3 reporter, GFP fluorescence, 18 h; TGF-beta stimulated, 500 pg/mL final; 410,000 compounds, 1.2% hits; also: % is scaled to controls: 0 for no effect and ±100 for the full control effect; nearly all actives have a fitted effect of over 65% in size
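TGF-beta reporter screen: HEPG2 CAGA-GFP, 1% FBS, 500 pg/mL TGF-beta final, 18 h; per-cell GFP summed per well; curves fitted and categorized by class.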
Nrf2 inh: Nrf2 pathway inhibition | A549 ARE-Fluc reporter, luciferase luminescence, 18-24 h | 360,000 compounds, 2.1% hits | Potency, µM (titrated, usually from 46 µM), for the others: at the highest dose activity change, negative = inhibition, most hits filed as inhibitors | AID 504444; also: % is scaled to controls: 0 for no effect and ±100 for the full control effect; nearly all actives have a fitted effect of over 60% in size
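A549 ARE_Fluc cells (5000/well, 5% FBS OPTI-MEM) pre-incubated 2 h, then treated with compounds 18-24 h at 37C/5% CO2 in concentration-response. CellTiter-Fluor viability read first; BugLite luciferase luminescence after 15 min at room temperature gives Nrf2 activity.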
ATXN2 expr inh: inhibitors of ATXN2 expression. Potency, µM (top dose mostly 57 µM), without a hit: top-dose activity change, negative = inhibition, usual class: inhibitors. HEK-293 ATXN2-luciferase reporter, luminescence, 24 h. 360,000 compounds, 0.72% hits; also: % is scaled to controls: 0 for no effect and ±100 for the full control effect; nearly all actives have a fitted effect of over 55% in size
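qHTS (up to 57 uM final) was run with 24 h compound exposure of reporter cells at 37 °C. Each well was multiplexed: SteadyGlo luminescence measured ATXN2-luciferase expression after a fluorogenic Gly-Phe-AFC viability readout (25 uM final).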
A549 viability: A549 cytotoxicity, counter-screen for Nrf2 inhibitors. A549 ARE-Fluc cells, CellTiter-Fluor viability, 18-24 h. Potency, µM (titrated, usually from 46 µM), for inactives: at the highest dose activity change, negative = cytotoxicity, most hits filed as inhibitors. 390,000 compounds, 0.16% hits. AID 504648; also: % is scaled to controls: 0 for no effect and ±100 for the full control effect
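Cytotoxicity counterscreen: CellTiter-Fluor fluorescence was measured in A549 ARE_Fluc cells after 18-24 h of compound exposure in a concentration series. The subsequent BugLite luminescent read reports ARE-luciferase activity.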
* hit, by the source's call; i = inactive; ? = inconclusive; · = no result given; ! = repeats disagree; [ ] = remark or other dose. Sampled rows, rich in hits. Any-hit rate of the full collection: about 3.8%. Calls follow the shape of the dose curve; as a rule, active = well fitted curve in the direction sought with a large enough effect; inconclusive = small, poorly fitted or top-dose-only effect, or another doubt; inactive = no such curve, though single readings can be large; an effect the other way counts as inactive or inconclusive. Potency is read from the fitted curve at half-maximal effect.

SMILES | HepG2 tox | S2 tox | TGFb inhibitor | Nrf2 inh | ATXN2 expr inh | A549 viability
CC(C)(C)NC(=O)NC(=O)CN1CCN(c2cccc(Cl)c2)CC1 | -43% | i | -20% | ? | -33% | -5%
COc1ccc(OCc2cccc(C(=O)O)c2)cc1 | -57% | i | 3% | ? | 0.32µM* | -5%
CCc1ccc(-n2nc(C)c3c(C)cc(=O)n(CC(=O)Nc4ccc(C(C)=O)cc4)c32)cc1 | 1% | i | -22% | -1% | 2% | -16%
Oc1ccc(C2=NNC(c3ccc(O)cc3)=NN2)cc1 | -14% | i | 12% | -2% | -3% | 0%
CC(=O)NCC(=O)N1[C@H]2CC[C@H]1c1cc(Nc3ncc(C(F)(F)F)c(NC4CCC4)n3)ccc12 | · | · | · | · | 4.9µM* | ·
N#CC1=C(N)NC(SCC(=O)Nc2ccc(Br)cc2)=C(C#N)C12CCCCC2 | -79% | i | 18µM* | ? | -21% | ?
[O-][N+]1=c2ccc(Nc3ccccc3)cc2=NC12CCCCC2 | -106% | 14µM* | 6.3µM* | -10% | ? | -6%
O=C(CSc1nnc(CNC(=O)c2cccs2)o1)Nc1ccc(F)cc1F | -1% | i | 0% | 16% | -17% | 3%
O=c1c2ccccc2nc(COc2ccccc2)n1/N=C/c1ccc(O)cc1O | -16% | i | ? | 26µM* | · | -10%
COc1cccc(N=C2SC(C(=O)Nc3ccc(F)cc3)CC(=O)N2C)c1 (stereo not drawn) | -19% | i | -19% | 21µM* | -14% | ?
O=[N+]([O-])c1c(NCCCO)cc(Sc2ccc(Cl)cc2)c2nonc12 | -22% | 32µM* | 5% | 3% | ? | -19%
CCN(C(=O)c1ccc2c(c1)OCO2)C12CC3CC(CC(C3)C1)C2 | -48% | i | ? | ? | · | 7%
COc1ccccc1-c1noc(CCCC(=O)Nc2cc(C)ccc2C)n1 | -32% | · | -15% | 2% | · | 1%
COc1ccccc1C1c2ccc3ccccc3c2Oc2ncn(CCN(C)C)c(=N)c21 (stereo not drawn) | 16µM* | 22µM* | ? | 5% | 25µM* | -7%
COc1ccc(-c2csc(N(CCCN(C)C)C(=O)c3ccccc3C)n2)cc1 | 10µM* | i | ? | -7% | ? | 2%
O=C(N/N=C\c1ccc(F)cc1)c1csnn1 | 8% | i | -20% | · | 17% | 3%
CCC(=O)N1CCc2cc(S(=O)(=O)CCC(=O)N3CCN(c4ccc(Cl)cc4)CC3)ccc21 | -15% | ? | ? | 16µM* | ? | 1%
Cc1ccc(NC(=O)C(=O)c2cc(C)n(-c3ccc(F)cc3)c2C)cc1C | -26% | i | ? | 1% | 6% | 0%
Brc1ccccc1OCCCCn1cnc2ccccc21 | -12% | i | -31% | 7.3µM* | -8% | -22%
CCCCC(=O)NC(c1ccc(N(CC)CC)cc1)c1ccc2cccnc2c1O (stereo not drawn) | -47% | i | ? | ? | 2.8µM* | 0%
O=C1c2ccccc2C(=O)N1c1ncccc1O | · | · | · | 3% | · | 8%
O=S(=O)(Nc1cccc(-c2ccc3nncn3n2)c1)c1cc(F)ccc1F | -35% | i | 26% | -26% | 8% | 2%
C[C@@H]1CN([C@H](C)CO)C(=O)c2cc(NC(=O)Nc3ccc(C(F)(F)F)cc3)ccc2O[C@H]1CN(C)S(=O)(=O)c1ccccc1 | -1% | ? | ? | 16µM* | -31% | ?
Cc1ccc(S(=O)(=O)N(C)CCCC(=O)Nc2ccncc2)cc1 | -18% | i | -21% | 9.2µM* | -17% | -6%
O=C(CCCCCCCC(=O)c1ccccc1)c1ccccc1 | 2% | i | -7% | 7% | -8% | 4%
SMILES | HepG2 tox | S2 tox | TGFb inhibitor | Nrf2 inh | ATXN2 expr inh | A549 viability
CC(=O)OCC(=O)[C@@]1(O)CC[C@H]2[C@@H]3CCC4=CC(=O)CC[C@]4(C)[C@@H]3C(=O)C[C@@]21C | · | · | · | · | -2% | ·
Cc1nc(-c2c(C(F)(F)F)noc2-c2ccc(O)cc2O)cs1 | -19% | i | -12% | -15% | ? | 0%
Cc1ccc(-n2nc(C)c3c(C(=O)NCCc4ccccc4)cc(C)nc32)cc1 | 6% | i | -2% | ? | 14% | 6%
CCCCc1c(-c2ccccc2OC)ncn1Cc1cccc(-c2ccccc2)c1 | · | ? | · | · | 28µM* | ·
COc1ccccc1N1CCN(C(=O)c2ccco2)CC1 | 16% | i | 5% | ? | 32% | 0%
COc1ccc2sc(N(CCCN(C)C)C(=O)c3ccc(S(=O)(=O)N4CCc5ccccc5C4)cc3)nc2c1 | -76% | ? | 16µM* | ? | ? | ?
CC1CCCCC1NC(=O)CN1CCC(NC(=O)c2ccc([N+](=O)[O-])cc2)CC1 (stereo not drawn) | 5% | i | 11% | 7.3µM* | -1% | -6%
Cc1ccccc1Cn1nc(C)c(NC(=O)c2cc(-c3ccco3)on2)c1C | -19% | i | -14% | 18% | · | 12%
CCOc1ccc(C(=O)NC2CCN(C(=O)Nc3ccc(F)cc3)CC2)cc1 | 2% | ? | 0% | 5% | -10% | 0%
Cc1ccc(-c2[nH]ncc2CNCc2ccc(CN(C)C)cc2)cc1 | 1% | · | -1% | 5% | · | ?
O=C(C[n+]1ccccc1Cl)c1ccc2c(c1)CCCC2 | -73% | · | -4% | · | · | ·
O=C(N/N=C/c1ccc(Cl)cc1Cl)c1ccc2nc[nH]c2c1 | -25% | i | -26% | -1% | · | 3%
Cn1cnc([N+](=O)[O-])c1S(=O)(=O)c1ccc(Cl)cc1 | 18µM* | ? | 11µM* | 18µM* | ? | ?
Cc1cc(C)nc(N2CCCC(C(=O)Nc3ccc4nc(C)c(C)nc4c3)C2)n1 (stereo not drawn) | -7% | i | 1% | ? | -14% | -3%
O=C(Nc1cccc(-c2csc(Nc3cccc(C(F)(F)F)c3)n2)c1)c1cc([N+](=O)[O-])cc(C(F)(F)F)c1 | 0% | i | -9% | ? | 6% | -22%
Cc1cc2c(n1-c1ccc(C(N)=O)cc1)CC(C)(C)CC2=O | -2% | i | -8% | -3% | 1% | -4%
CCn1c(=O)c([N+](=O)[O-])c(N2CCSCC2)c2ccccc21 | 34% | i | -19% | 16µM* | -2% | -8%
